SKKanGAS inh: blocks kanamycin growth of S. pyogenes SKKanGAS strain | BacTiter-Glo, 6 h | inhibition, % at 7.5 µM | 300,000 tested, 1.3% active | AID 1662;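 active = mean replicate score, as percent of positive control median, at least 50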;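 note: strain carries kanamycin resistance gene driven by streptokinase promoter and grows in 40 µg/ml kanamycin; loss of luminescence reflects streptokinase promoter inhibition or plain growth inhibition; 0% = median of DMSO wells and 100% = positive control at its reference dose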
tim23-1 inh: growth inhibitors of tim23-1 mutant yeast; inhibition, % at 20 µM; S. cerevisiae tim23-1 growth, BacTiter-Glo luminescence, 24 h; 330,000 tested, 1.3% active;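 active = growth inhibition of the mutant yeast at or above 50%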;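 note: temperature-sensitive mutant grown at 25 °C; plate controls were DMSO-treated mutant yeast for no effect and medium wells lacking yeast for full effect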
tim10-1 inh: growth inhibitors of tim10-1 mutant yeast; S. cerevisiae tim10-1 ts strain growth, BacTiter-Glo, 24 h; inhibition, % at 20 µM; 330,000 tested, 2.2% active; AID 463190;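 active = inhibition of at least 40%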;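 note: mutant grown at 25 °C; 0% = DMSO wells with yeast and 100% = wells holding no yeast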
TIM10 inh: TIM10 yeast growth inhibition. S. cerevisiae TIM10 strain growth, BacTiter-Glo luminescence, 24 h. inhibition, % at 10 µM. 330,000 tested, 1.4% active. AID 463195;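 active = inhibition of 40% or more at the single tested concentration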;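 note: wild-type TIM10 isogenic control strain grown at permissive 25 °C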
PfHsp90 set2: growth inhibition of yeast expressing Plasmodium Hsp90 | inhibition, % at 9.4 µM | 310,000 tested, 0.32% active | S. cerevisiae expressing PfHsp90, BacTiter-Glo ATP, 48 h; yeast lacking PDR1 and PDR3 efflux regulators;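 active = every replicate shows inhibition above about 80%, whatever the replicate mean, limit read from the data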;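 note: 0% = DMSO neutral controls and 100% = 20 µM radicicol positive controls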
NALP3 yeast inh: NALP3 inhibition in yeast. Yeast reconstituted NLRP3/ASC/caspase-1, beta-gal luminescence, 24 h. inhibition, % at 10 µM. 330,000 tested, 0.39% active;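 active = inhibition of 50% or more; inactive = inhibition below 50%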;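 note: plate controls were induced DMSO wells for no effect and uninduced yeast grown without galactose for full effect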
tim10-1 conf: tim10-1 yeast growth inhibition, confirmed; shares compounds with tim10-1 inh; S. cerevisiae tim10-1 ts strain growth, BacTiter-Glo, 24 h; inhibition, % at 20 µM; 7,400 tested, 56% active; AID 463213;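 active = inhibition of yeast growth at or above a set limit in either of two repeat tests at 20 µM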;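 note: tim10-1 mutant grown at permissive 25 °C to find synthetic lethal compounds; 0% = DMSO yeast wells and 100% = medium wells without yeast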
tim10 confirm: TIM10 yeast growth inhibition, confirmed | S. cerevisiae tim10 strain growth, BacTiter-Glo luminescence, 24 h | inhibition, % at 10 µM | 4,600 tested, 63% active | shares compounds with TIM10 inh | AID 463215;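 active = inhibition of yeast growth at or above a set limit in either of two replicates at 10 µM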;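 note: this counterscreen used the strain with wild-type TIM10; 0% = yeast with DMSO and 100% = medium wells lacking yeast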
tim23-1 conf: tim23-1 yeast growth inhibition, confirmed; 4,400 tested, 83% active; inhibition, % at 20 µM; S. cerevisiae tim23-1 growth, BacTiter-Glo luminescence, 24 h; shares compounds with tim23-1 inh; AID 463218;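 active = inhibition above about 39% in either of two replicate wells at 20 µM, limit read from the data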;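 note: temperature-sensitive tim23-1 mutant grown at 25 °C; 0% = DMSO wells with yeast and 100% = medium wells without yeast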
Numbers without * were called inactive; ? = inconclusive; nt = not tested or not shown. A selection: hits, their analogues and other compounds. The true share with any hit is near 4.5%.

SMILES | SKKanGAS inh | tim23-1 inh | tim10-1 inh | TIM10 inh | PfHsp90 set2 | NALP3 yeast inh | tim10-1 conf | tim10 confirm | tim23-1 conf
O=C(Nc1ccccc1N1CCOCC1)c1ccc([N+](=O)[O-])o1 | 17 | 70* | 80* | 90* | 109* | 13 | 80* | 94* | 71*
O=C(CCSc1ccc(Br)cc1)c1ccc(O)cc1 | 24 | 62* | 50* | 17 | 97* | 11 | 49* | nt | 74*
O=C(CCNC(=O)C1CCN(S(=O)(=O)c2ccccc2)CC1)NCc1ccc(Cl)c(Cl)c1 | 0 | 2 | -7 | -4 | -27 | -8 | nt | nt | nt
Cc1ccc(-c2csc3nc[nH]c(=O)c23)c(C)c1 | 8 | 2 | -2 | -15 | 6 | 12 | nt | nt | nt
CCN1C(=O)N/C(=C/c2ccc(C)o2)C1=O | 9 | 4 | -7 | 10 | 9 | 16 | nt | nt | nt
CCCCOc1cccc(-c2nnc(N)s2)c1 | 0 | 52* | 53* | 29 | 11 | 2 | 36* | nt | 50*
CCCCCCCCCCn1c2c(c(=N)c3c1CCC3)CCC2 | ? | 83* | 65* | 39 | 7 | 43 | 30 | nt | 76*
Fc1nc(F)c(F)c(NCCCNc2c(F)c(F)nc(F)c2F)c1F | -10 | 66* | 54* | 55* | -5 | 25 | 76* | 45* | 81*
O=C(COc1ccc(F)cc1)N/N=C/c1cccc2cccnc12 | -14 | 34 | 20 | 14 | -16 | 26 | nt | nt | nt
CCOC(=O)c1cnc(SC)nc1Sc1ccccc1Cl | -16 | 21 | 8 | 12 | -2 | 17 | nt | nt | nt
COc1ccc2[nH]c3c4c(ccc3c2c1)C(=O)C=CC4=O | nt | 76* | 62* | 79* | 7 | 38 | 77* | 99* | -23
CCN(CC)c1ccc(NC(=O)c2cc(Cl)ccc2OC)cc1 | -2 | 50* | 43* | 26 | -15 | 22 | 32* | nt | 44*
COc1ccc(Br)cc1C(=O)NC(=S)Nc1ccc(CN2CCOCC2)cc1 | -4 | 51* | 55* | 35 | -2 | 5 | 19 | nt | 57*
O=C(CN1C(=O)NC2(CCCCC2)C1=O)Nc1ccc2c(c1)OCCCO2 | nt | 6 | 9 | 3 | -2 | 2 | nt | nt | nt
Cc1ccc(/C(N)=N/OC(=O)CCC2CCCC2)cc1 | 2 | 72* | 58* | 63* | -7 | 14 | 46* | 75* | 55*
Cc1ccc2cc(/C=C/C(=O)c3ccco3)c(Cl)nc2c1 | -12 | 80* | 54* | 61* | nt | 31 | 54* | 61* | 65*
Cc1nn(-c2ccccc2)c(C)c1-c1cc(C(=O)N/N=C/c2ccc(O)cc2)[nH]n1 | 9 | 19 | 9 | 7 | -32 | 17 | nt | nt | nt
N/C(=N\OC(=O)C12CC3CC(CC(C3)C1)C2)c1ccccn1 | -5 | 51* | 62* | 41* | -9 | 13 | 44* | -16 | 49*
O=C(CN1C(=O)NC2(CCCCCCC2)C1=O)NCc1ccccc1 | nt | 14 | 3 | 2 | -2 | 1 | nt | nt | nt
CN1CCc2c(n(CC(O)CN3C(=O)c4ccccc4S3(=O)=O)c3ccccc23)C1=O (configuration not stated) | nt | nt | nt | nt | -6 | nt | nt | nt | nt
Cc1cccc(C)c1NC(=S)NC(=O)CCc1ccccc1 | 1 | 56* | 51* | 47* | 15 | 19 | 35* | 36* | 42*
CCc1c(C)c(C#N)c2nc3ccccc3n2c1NCCN(C)C | 1 | 59* | 63* | 58* | 17 | 36 | 56* | 34* | 65*
CCCCNC(=O)c1sc2ncnc(N3CCc4ccccc4C3)c2c1C | 3 | 55* | 48* | 43* | nt | 17 | 35* | 36* | 51*
O=C(CSc1ncnc2c1nnn2Cc1ccccc1)NC1CCCC1 | -3 | 8 | 16 | 1 | -8 | 3 | nt | nt | nt
Cc1nc(N2CCN(c3ccccc3O)CC2)c2c(-c3ccccc3)csc2n1 | ? | 51* | 42* | 33 | -40 | 27 | 32* | nt | 48*
SMILES | SKKanGAS inh | tim23-1 inh | tim10-1 inh | TIM10 inh | PfHsp90 set2 | NALP3 yeast inh | tim10-1 conf | tim10 confirm | tim23-1 conf
NNc1nc(-c2ccccc2)cc(-c2ccccc2O)n1 | 28 | 55* | 44* | 48* | 25 | 40 | 47* | 42* | 59*
CCCC[C@@H](CN[C@H](C)CNC)NCC1CCC(C(C)(C)C)CC1 (some centres not stated) | 21 | -6 | -4 | -8 | nt | 10 | nt | nt | nt
Nc1c(C(=O)N/N=C/c2ccc([N+](=O)[O-])cc2)cnn1-c1ccccc1 | -4 | -3 | -18 | 3 | -9 | 16 | nt | nt | nt
CCOC(=O)Cc1csc(NC(=S)NC(=O)c2ccc(C)cc2)n1 | -12 | -6 | 17 | 24 | 15 | -12 | nt | nt | nt
CCCC(C(=O)NC1CCCC1)N(Cc1ccccc1)C(=O)c1snc(C(N)=O)c1N (configuration not stated) | 2 | 28 | 22 | 15 | -3 | 25 | nt | nt | nt
CN(C)/C=C(\C#N)c1nc2ccccc2[nH]1 | 15 | 13 | -17 | 8 | -8 | 13 | nt | nt | nt
CN(C)c1ccc(C(C(=O)NCc2ccccc2)N(Cc2ccco2)C(=O)c2snc(C(N)=O)c2N)cc1 (configuration not stated) | 7 | nt | nt | nt | -36 | nt | nt | nt | nt
Cc1ccc(-c2cc(-c3ccccc3C)[nH]n2)c(O)c1 | nt | 74* | 48* | 49* | -16 | 21 | 58* | 57* | 54*
CN(CC(=O)Nc1c(Cl)cccc1Cl)C(=O)CNC(=O)c1ccc2ccccc2c1 | -6 | -9 | -4 | -14 | nt | 10 | nt | nt | nt
O=C(NCc1cccc(Cl)c1)c1cnn2c1NC(c1ccco1)CC2C(F)(F)F (configuration not stated) | 5 | 26 | 26 | 24 | 18 | 20 | nt | nt | nt
O=C(OC(c1ccccc1)c1nccc2ccccc12)c1cc([N+](=O)[O-])cc([N+](=O)[O-])c1 (configuration not stated) | 7 | 57* | 54* | 43* | -61 | 18 | 45* | -7 | 47*
CC1(C)C([N+](=O)[O-])C(c2ccc(F)cc2)NC(c2ccc(F)cc2)C1[N+](=O)[O-] (configuration not stated) | 7 | 36 | 37 | 23 | -17 | -2 | nt | nt | nt
COc1ccc(NC(=O)CCC(=O)N/N=C/c2ccc([N+](=O)[O-])s2)cc1 | 7 | 62* | 50* | 83* | 116* | 6 | 39* | 25 | 62*
Cc1cccc(/C=N/NC(=O)c2ccc3c(c2)OCCO3)c1O | 91* | 63* | 50* | 65* | 19 | 39 | 46* | 68* | 76*

Screens deposited in PubChem BioAssay by several laboratories.
